# Shown are actives, neighbours in structure and some others; about 1.6% of the full set was active somewhere.
# NSD2 inh – NSD2 histone methyltransferase inhibitors, primary screen, biochemical, AlphaScreen, single concentration, set 2 | NSD2 peptide methylation, 120 min | inhibition, % at 12.5 µM | hit rate 0.54% among 310,000 | AID 743445, 2014; in the data active = inhibition above about 50%
# Casp6 inh – human caspase-6 inhibitors, primary screen, biochemical, VEID-R110 fluorescence, single point, set 2. purified caspase-6, Z-VEID-R110 cleavage fluorescence. hit rate 0.53% among 350,000. AID 686996, 2013. P55212. inhibition, % at 12.5 µM;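 active = mean inhibition across replicates at least about 35%, with every replicate also reaching that limit, limit read from the data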;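 note: 0% = median of neutral control wells and 100% = no fluorescence left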
# Target sequence (P55212 24-179 limits assumed): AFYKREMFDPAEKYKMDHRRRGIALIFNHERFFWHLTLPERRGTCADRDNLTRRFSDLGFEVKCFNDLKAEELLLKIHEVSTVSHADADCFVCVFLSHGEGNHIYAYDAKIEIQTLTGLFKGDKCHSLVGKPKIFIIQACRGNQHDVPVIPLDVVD
# Target sequence (P55212 194-293 limits assumed): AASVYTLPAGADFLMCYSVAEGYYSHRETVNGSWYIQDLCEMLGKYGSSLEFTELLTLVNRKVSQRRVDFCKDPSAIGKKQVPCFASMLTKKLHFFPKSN
# SIRT5 inh – SIRT5 desuccinylase inhibitors, primary screen, biochemical, fluorescence imaging, single point, set 5. NAD-dependent protein deacylase sirtuin-5, mitochondrial (Homo sapiens), Q9NXA8. Purified SirT5, succinyl-peptide AMC, trypsin-coupled fluorescence. inhibition, % at 15 µM. hit rate 1.1% among 330,000. AID 652115, 2013; in the data active = inhibition above about 15%
# SUMO HTRF inh – inhibitors of in vitro SUMOylation cascade, primary screen, biochemical, HTRF, uHTS; SUMO-conjugating enzyme UBC9 (Homo sapiens), P63279; HTRF SUMOylation assay, SAE1/SAE2 + UBC9; inhibition, % at 35 µM; hit rate 0.36% among 290,000; in the data active = inhibition above about 50%, passing the limit was not always enough
# Target sequence (P63279 whole entry, looked up): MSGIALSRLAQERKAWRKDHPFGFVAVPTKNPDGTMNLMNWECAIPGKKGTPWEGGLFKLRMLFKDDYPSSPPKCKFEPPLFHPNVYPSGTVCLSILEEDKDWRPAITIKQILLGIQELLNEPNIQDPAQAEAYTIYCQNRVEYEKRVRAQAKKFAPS
# CASP1 counter – human caspase-1 inhibitors, dose response, selectivity assay for caspase-6 inhibitor project, biochemical, Z-YVAD-R110 fluorescence, cherry-pick, set 2; shares compounds with Casp6 inh; purified caspase-1, Z-YVAD-R110 cleavage fluorescence; activity change, negative = inhibition, % at 35 µM; 100 tested, under 10 active;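 active = compounds lowering fluorescence whose fitted half-maximal concentration is no more than twice their top tested dose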
# AlphaScreen art – AlphaScreen signal interference with preloaded methylated product, dose response, artefact control for NSD2 inhibitor project, biochemical, cherry-picked samples. shares compounds with NSD2 inh. AlphaScreen artifact counterscreen, preloaded methylated H4 peptide. AC35, µM (highest dose often 10 µM), for inactives: at the highest dose activity change, negative = signal loss. hit rate 9.4% among 1,500. AID 1053174, 2014; call rule not given here
# * hit, by the source's call; · = no result shown.
SMILES,NSD2 inh,Casp6 inh,SIRT5 inh,SUMO HTRF inh,CASP1 counter,others
COc1ccc(NS(=O)(=O)c2ccc3c(c2)[C@H]2C=CC[C@H]2[C@@H](c2ccc(C(=O)O)cc2)N3)cc1,55*,53*,44*,54*,3,AlphaScreen art=-11%
COc1ccc(N2C(=O)CC(N3CCC(c4nc5ccccc5[nH]4)CC3)C2=O)cc1 (stereo unspecified),1,·,·,21,·,
COCCn1c2nc(=O)n(-c3ccccc3)c(=O)c-2nc2ccccc21,50*,70*,-4,·,5,AlphaScreen art=0%
COC1=CC(=O)c2nc(Cl)ccc2C1=O,127*,100*,3,·,·,AlphaScreen art=-2%
NC1=C(Cl)C(=O)c2ccc(S(N)(=O)=O)cc2C1=O,114*,100*,2,·,·,AlphaScreen art=-2%
COc1ccc(S(=O)(=O)N(C)C[C@@H]2OCCCC[C@H](C)Oc3ccc(NC(=O)CCCN(C)C)cc3C(=O)N([C@H](C)CO)C[C@@H]2C)cc1,·,0,-7,·,·,
C[C@H]1CN([C@@H](C)CO)C(=O)c2cc(C#Cc3ccc(F)cc3)cnc2O[C@@H]1CN(C)Cc1ccccn1,·,3,-4,·,·,
CC(=O)NC1=NN(C(C)=O)C(C)(c2cccc([N+](=O)[O-])c2)S1 (stereo unspecified),99*,-1,-2,3,·,AlphaScreen art=2%
CN(CC(=O)N1CCCCC1)S(=O)(=O)c1cccc2nsnc12,-3,-2,-3,4,·,
O=c1[nH]c(Nc2ccccc2Cl)cc2ccccc12,·,88*,1,·,-9,
Cc1c(C(=O)O)cccc1-n1c(C)cc(/C=N/Nc2ccc([N+](=O)[O-])cn2)c1C,17,33,16*,-7,·,
Cc1ccc(S(=O)c2ccc([N+](=O)[O-])c3nonc23)cc1 (stereo unspecified),66*,91*,15*,·,21,
CCCN(C(=O)c1cccc(-n2cccc2)c1)c1c(N)n(Cc2ccccc2)c(=O)[nH]c1=O,1,71*,8,·,9,
COc1ccc(S(=O)(=O)Nc2ccc3c(c2)C(=O)N([C@H](C)CO)C[C@@H](C)[C@H](CN(C)C(=O)Nc2ccc4c(c2)OCO4)OCCCC[C@H](C)O3)cc1,·,0,·,·,·,
O=C(NNC(=O)c1ccc(NC(=O)C2CC2)cc1)c1ccc(F)cc1,52*,0,-2,14,·,AlphaScreen art=-5%
CCCCn1c(NC(=O)c2ccccc2Cl)c(C#N)c2nc3ccccc3nc21,114*,·,·,·,·,AlphaScreen art=4%
C#CCOCCOCCOCCNc1nc(N2CCN(C(=O)CCCCCCCCCCNC(=O)Cn3cc(C[C@@H](C)O)nn3)CC2)nc(N2CCN(C(=O)CCCCCCCCCCNC(=O)[C@@H](CCC(=O)O)n3cc(CCCCCN)nn3)CC2)n1,·,-9,3,·,·,
C[C@H](CO)N1C[C@H](C)[C@@H](CN(C)C(=O)CC2CC2)Oc2ncc(C#CC(C)(C)O)cc2C1=O,·,-2,-1,·,·,
C[C@H](CO)N1C[C@H](C)[C@@H](CN(C)Cc2ccc(-c3ccccc3)cc2)Oc2ccc(NC(=O)NC3CCCCC3)cc2C1=O,·,17,4,·,·,
Nc1c(C(=O)NCc2ccc(F)cc2)c2nc3ccccc3nc2n1CCCN1CCOCC1,82*,·,·,45,·,AlphaScreen art=21%
Fc1ccc(NC(=S)Nc2ccc3nccnc3c2)cc1,105*,15,-2,100,·,AlphaScreen art=-3%
O=C(COc1ccc(S(=O)(=O)NC2CCCCC2)cc1Cl)Nc1ccc2c(c1)OCO2,4,·,·,-10,·,
Cc1noc(C)c1NC(=O)N(C)C[C@H]1OCCCC[C@@H](C)Oc2ccc(NC(=O)NC(C)C)cc2C(=O)N([C@H](C)CO)C[C@H]1C,·,0,-1,·,·,
CC1(C)Cc2sc3c(=O)[nH]c(=S)[nH]c3c2CO1,75*,-4,-4,9,·,AlphaScreen art=-2%
C[C@H]1CN([C@@H](C)CO)C(=O)c2cc(/C=C/c3ccccc3)cnc2O[C@H]1CN(C)C(=O)Nc1ccc(C(F)(F)F)cc1,·,-2,-1,·,·,
SMILES,NSD2 inh,Casp6 inh,SIRT5 inh,SUMO HTRF inh,CASP1 counter,others
C[C@@H]1CN([C@@H](C)CO)C(=O)c2ccccc2-c2ccccc2CO[C@@H]1CN(C)Cc1ccccc1C(F)(F)F,·,0,12,·,·,
Cc1ccnc(NC(=O)c2ccc(Cl)c(NC(=O)c3ccccc3F)c2)c1,2,·,·,·,·,
CCCOc1ccc(-c2nc(SCc3ccccc3)[nH]c(=O)c2C#N)cc1OC,66*,-3,-2,34,·,AlphaScreen art=0%
O=C(CN1C(=O)NC2(CCCCC2)C1=O)Nc1cccc(S(=O)(=O)N2CCOCC2)c1,-2,1,-1,-2,·,
C[C@@H]1CN([C@@H](C)CO)C(=O)c2cc(-c3cccnc3)cnc2O[C@@H]1CN(C)C(=O)Nc1ccc(C(F)(F)F)cc1,·,-4,2,·,·,
COc1ccc(S(=O)(=O)NCc2ccc3c(c2)OCO3)cc1OC,55*,0,2,3,·,AlphaScreen art=2%
COCCNc1nc(-c2ccccc2)nc2ccccc12,51*,-1,2,6,·,AlphaScreen art=-3%
CCN1[C@@H]2Cn3c(ccc(-c4ccc(OC)cc4)c3=O)[C@H]1[C@@H](C(=O)NCC1CC1)[C@@H]2CO,·,6,-38,·,·,
CC(C)CC#Cc1ccc2c(c1)O[C@H](CN(C)C(=O)C1CCC1)[C@H](C)CN([C@@H](C)CO)S2(=O)=O,·,0,7,·,·,
COc1cc(/C=C2\S/C(=N/S(=O)(=O)c3ccc(C)cc3)NC2=O)c([N+](=O)[O-])cc1OC,28,·,·,30,·,
C[C@H]1CN([C@@H](C)CO)C(=O)c2cccc(NS(=O)(=O)c3ccccc3)c2O[C@@H]1CN(C)C(=O)Nc1ccc2c(c1)OCO2,·,-1,-10,·,·,
C[C@@H]1CN([C@@H](C)CO)C(=O)Cc2cc(NS(=O)(=O)c3ccc(F)cc3)ccc2O[C@@H]1CN(C)CC1CC1,·,-2,-6,·,·,
C[C@@H]1CN([C@@H](C)CO)C(=O)c2cc(C3=CCCCC3)cnc2O[C@@H]1CN(C)C(=O)Cc1ccccc1,·,-3,1,·,·,
CCN(CC)CCCNc1cc(C(F)(F)F)c(C#N)c2nc3ccccc3n12,56*,-17,-10,17,·,AlphaScreen art=-3%
CC(C)NC(=O)Nc1ccc2c(c1)C(=O)N([C@H](C)CO)C[C@@H](C)[C@H](CN(C)C(=O)Nc1cccc3ccccc13)O2,·,-5,2,·,·,
CC1(C)C2CCC1(C)C(OC(=O)CSc1nc(N)cc(=O)[nH]1)C2 (stereo unspecified),80*,·,·,11,·,AlphaScreen art=-4%
COC(=O)C1=NNC(C(=O)c2ccco2)C1c1ccc(OC)cc1 (stereo unspecified),-1,-1,0,22,·,
Cc1[nH][nH]c(=O)c1C(c1c(C)[nH][nH]c1=O)c1cn(C)c2ccccc12,51*,35,2,97,·,AlphaScreen art=-3%
COc1ccc(NC(=O)CN(C)C(=O)c2cccc(-n3cccc3)c2)cc1,9,51*,4,·,-3,
COc1ccc2c3c(n(C)c2c1)[C@H](CO)N(Cc1ccncc1)CC31CN(C(=O)Cc2ccncc2)C1,·,-1,·,·,·,
